From PubChem BioAssay
This is a sample that favours compounds with a hit; in the whole collection about 3.4% have one here.
FBW7 activator: FBW7 E3 ligase activators, primary screen, biochemical, AlphaScreen, human. F-box/WD repeat-containing protein 7 (Homo sapiens), Q969H0. AlphaScreen FBW7–phospho-cyclin E peptide binding, activator screen. normalized activity (activation), % at 26.1 µM. hit rate 0.13% among 650,000. AID 1259310, 2017; in the data active = normalized activity above about 1.9%;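 note: purified mutant Fbw7 with reduced substrate affinity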
TEAD-YAP block: TEAD-YAP interaction inhibition, primary screen, TEAD-YAP interaction inhibitor project, luminescence, HEK-TIYL cells | TEAD-Gal4/YAP UAS-luciferase luminescence | inhibition, % at 9.12 µM | hit rate 1.4% among 640,000; in the data active = inhibition above about 32%
MITF inh: MITF inhibitors, primary screen, biochemical, AlphaScreen, human | AID 1259374, 2018 | hit rate 0.91% among 650,000 | inhibition, % at 2.6 µM | AlphaScreen MITF homodimerization, bead proximity signal | Microphthalmia-associated transcription factor (Homo sapiens), O75030; in the data active = inhibition above about 50%
GPR151 activ: activators of human GPR151, primary screen, cell-based, PathHunter beta-arrestin, luminescence | G-protein coupled receptor 151 (Homo sapiens), Q8TDV0 | PathHunter beta-arrestin GPR151 cells | activation, % at 11.2 µM | hit rate 1% among 650,000; in the data active = activation above about 4.9%
Target sequence (Q8TDV0 whole entry, looked up): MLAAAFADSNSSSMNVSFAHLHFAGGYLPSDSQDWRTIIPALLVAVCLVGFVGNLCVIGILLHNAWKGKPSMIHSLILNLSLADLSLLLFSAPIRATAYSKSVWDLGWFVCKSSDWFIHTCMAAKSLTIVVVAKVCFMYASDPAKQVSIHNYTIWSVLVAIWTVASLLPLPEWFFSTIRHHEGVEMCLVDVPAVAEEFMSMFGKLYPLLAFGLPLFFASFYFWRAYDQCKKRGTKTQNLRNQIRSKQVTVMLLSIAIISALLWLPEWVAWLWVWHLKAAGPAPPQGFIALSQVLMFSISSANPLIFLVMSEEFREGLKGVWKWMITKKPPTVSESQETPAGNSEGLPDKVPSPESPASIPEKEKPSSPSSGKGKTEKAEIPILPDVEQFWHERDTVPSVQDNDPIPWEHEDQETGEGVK
Of the large screens only hits and unclear results are named; the others gave an inactive call.

CCOc1cc([N+](=O)[O-])c2[nH]c(C(=O)O)c(C)c2c1	TEAD-YAP block 45.3
Cc1nc2c(ccc3nc(NC(=O)CCc4ccccc4)sc32)s1	TEAD-YAP block 47.8
O=C(Nc1cc(Cl)cc(Cl)c1)c1ccccn1	none
O=C(NC(CS)C(=O)O)c1cccs1 (configuration not stated)	none
Cc1cc(C(=O)COC(=O)c2cccc(NS(C)(=O)=O)c2)c(C)n1CC1CCCO1 (configuration not stated)	TEAD-YAP block 57.8
CC(C)(C)c1ccc2c(c1)C1c3ccc(C(C)(C)C)cc3C2C2C(=O)N(c3cccc(Cl)c3)C(=O)C12 (configuration not stated)	none
CCc1cc2c(=O)c(Oc3ccc(OC)cc3)coc2cc1OC	none
Cc1ccc(/C=C2\N=C(c3cccc(F)c3)OC2=O)cc1	none
COc1ccc(C(=O)C[n+]2cc(-c3ccc(OC)cc3)n3c2CCCCC3)cc1	TEAD-YAP block 38
O=c1c2ccccc2cnn1-c1nc2ccccc2s1	TEAD-YAP block 90.0
FC(F)(F)c1cccc(CNc2nc(NCc3cccnc3)nc3c2ncn3-c2ccsc2)c1	TEAD-YAP block 56
Cc1ccc(NC(=O)COC(=O)c2ccc([N+](=O)[O-])o2)c(Br)c1	none
Cc1c(Cl)cccc1NC(=O)CSC1=C(C#N)C(c2ccco2)C2=C(CCCC2=O)N1 (configuration not stated)	TEAD-YAP block 38
CCOC(=O)c1ccc(NC(=O)Cn2c(-n3nc(C)cc3C)nc(C)c(CC)c2=O)cc1	none
COc1cc(CN2CCCCCCC2)cc(OC)c1O	none
COc1ccc(Cl)cc1NS(=O)(=O)CCOc1ccccc1	none
O=C(Nc1ccc(S(=O)(=O)N2CCc3ccccc32)cc1)C(c1ccccc1)c1ccccc1	none
Cc1ccc(-n2ncc3c(NC(C)(C)C)ncnc32)cc1	TEAD-YAP block 49
O=C(Nc1cc(Cl)ccc1Oc1ccc(Cl)c2ccccc12)c1cc(Cl)cc(Cl)c1O	none
CCC(C)(C)NCC(=O)Nc1ccc(OC(F)(F)F)cc1	none
COc1cc2ccccc2cc1C(=O)Nc1ccccc1-c1nc2ccccc2[nH]1	FBW7 activator 2.6
Cn1c(SCC(=O)Nc2ccccc2[N+](=O)[O-])nnc1-c1cc(Cl)ccc1O	none
Cc1cccc(N2CCN(C(=O)c3ccc(S(=O)(=O)c4ccc(F)cc4)c([N+](=O)[O-])c3)C(C)C2)c1 (configuration not stated)	TEAD-YAP block 54
C/C(=C\C(=O)NC1CC(C)(C)NC(C)(C)C1)NC1CC(C)(C)NC(C)(C)C1	none
COc1ccc(-c2csc(NC(=O)c3ccc(C)cc3)c2C(=O)O)cc1	TEAD-YAP block 47
O=C(CSc1ncccc1C(=O)O)c1ccc2ccccc2c1	none
CCn1c(C)cc(/C=C2/NC(=O)N(c3ccccc3)C2=O)c1C	TEAD-YAP block 33
O=C(NCc1ccccc1)c1ccccc1NC(=O)C1CC1	none
CC(C)C(=O)Nc1ccc(-c2nc3cccnc3s2)cc1	TEAD-YAP block 87
Cc1ccc(CN2CCN(C/C=C/C(C)C)CC2CCO)o1 (configuration not stated)	none
CCn1c(/C=C/c2ccc(OC)cc2)nc2ccccc21	TEAD-YAP block 72
CCOC(=O)c1csc2c1CCC/C2=N\O	TEAD-YAP block 48.4
CCN1/C(=C/c2ccc3cc(C)ccc3[n+]2CC)Sc2ccc(O)cc21	TEAD-YAP block 87
CCCCNc1nc(SCC(=O)Nc2ccc(OCC)cc2)nc2ccccc12	none
CCOC(=O)C1CCN(c2ccc([N+](=O)[O-])cc2C(=O)Nc2cc(OC)cc3cccnc23)CC1	FBW7 activator 2.1
COc1cc(C(=O)/C=C/Nc2ccccc2C)cc(OC)c1OC	none
NC(c1nc2ncc(-c3ccncc3)cc2[nH]1)c1ccc(F)cc1F (configuration not stated)	FBW7 activator 3.5
CN1C(=O)c2cccc3c(S(=O)(=O)NCCC(=O)O)ccc1c23	none
O=C1CCCN1CCCNc1nc(Nc2cnccn2)nc2c1ncn2CCN1CCCC1=O	none
Cc1ccc(C(=O)N/C(=C\c2ccc(F)cc2)C(=O)NCCCn2ccnc2)cc1	none
COc1ccc(-c2nc3ncnc(NCCN(C(C)C)C(C)C)c3[nH]2)cn1	none
COc1ccc(S(=O)(=O)Nc2ccc3c(c2)CCCN3C(C)=O)c(OC)c1	none
CCOc1ccc(NC(=O)CCN2CCN(c3ccc(F)cc3)CC2)cc1	none
CCc1nc(SCC(=O)N2CCC(C)CC2)c2ccccc2n1	none
Cc1ccc(Cl)cc1N1CCN(C(=O)c2ccc3c(c2)NC(=O)CS3)CC1	TEAD-YAP block 60
O=C1CCCN1CCCNc1nc(Nc2ccc(-n3ccnc3)cc2)nc2c1ncn2-c1ccsc1	TEAD-YAP block 61.2
COc1cc(OC)c2c(c1)C1C=CCC1C(c1ccc(C(=O)O)cc1)N2 (configuration not stated)	MITF inh 73.3
O=C(NCc1ccco1)C1CCCN1C(=O)Nc1ccccc1F (configuration not stated)	none
Cc1ccc2nc(C)c(C(=O)NC(C)C)n2c1	FBW7 activator 1.9
O=C(NC1(c2ccccc2)CC1)c1cc(COc2ccc3ncccc3c2)on1	TEAD-YAP block 58
COc1ccc(-c2nc3ccccc3c(=O)n2NCc2ccc(Br)cc2)cc1OC	none
CCOC(=O)C1CCN(C(=O)COc2ccc(C(C)(C)C)cc2)CC1	TEAD-YAP block 60.2
C/C=C/COC(=O)c1[nH]c2c(c1C)C(=O)CC(c1cccs1)C2 (configuration not stated)	TEAD-YAP block 42
CCOC(=O)N1CCN(C(=O)C2CCN(c3nc4ccc(CC)cc4s3)CC2)CC1	none
CCOC(=O)c1sc(NC(=O)c2ccccc2)nc1C	none
Cc1cc(=O)n(CC(=O)NCc2csc(-c3ccccc3)n2)cn1	none
Cc1ccc(C(=O)N2CCN(c3ccc([N+](=O)[O-])cc3)CC2C)cc1 (configuration not stated)	TEAD-YAP block 39
CCn1ncc(Cl)c1C(=O)Nc1cc(Cl)ccc1Cl	FBW7 activator 1.9
CCCCC/C=C\C[C@H]1O[C@H]1C/C=C\C/C=C\CCCC(=O)NCCO	none (no result: FBW7 activator, TEAD-YAP block)
CC(=O)Nc1cccc(/C(C)=N/NC(=O)C(N)=O)c1	none
CCN(CC)CCCNCC(=O)Nc1cc(C)on1	none
COc1ccc(OCC(O)CNCCC(C)C)c(C(C)(C)C)c1 (configuration not stated)	none
O=C(/C=C/c1ccccc1)NCc1ccco1	none
Cc1cccc(-n2ncc3c(Nc4cc(C)ccc4C)ncnc32)c1	TEAD-YAP block 44.7
CCCCN(C)c1nnc(NC(=O)NCc2ccccc2)s1	TEAD-YAP block 58
